Results on five molecules are retold here after PubChem BioAssay.

Activity calls are given as the source filed them.

One experiment addresses Albumin (Bos taurus) (UniProt P02769). In words: bovine serum albumin binders on microarray, profiling panel, artefact control for SMM control protein annotation, biochemical, small-molecule microarray, Alexa647 label, 635/667 nm fluorescence (AID 1118).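 Also: score merges 667 nm emission intensity and signal-to-noise per printed compound spot.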 Conditions: BSA-A647 binding, fluorescence 635 nm, higher = more signal.
Experiment [1] is described as follows: small-molecule microarray binders of probe aXIP, primary screen, biochemical, NeuroSMM set, 635/667 nm fluorescence (AID 1119).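 Also: probe is the protein aXip251-270 applied at 1 µg/mL to compound-printed slides; binding of probe to printed compounds measured as 667 nm fluorescence plus signal to noise.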 Conditions: higher = more signal, called active from +8 up or from −8 down.
The nature of experiment [2]: small-molecule binders of probe aNOTCH3, primary screen, biochemical, small-molecule microarray, 635/667 nm fluorescence (AID 1120).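 Also: probe is a biotin-tagged antibody raised against NOTCH3 rather than NOTCH3 protein; score merges spot fluorescence near 667 nm with spot signal to noise.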 The note with it: higher = more signal.
Experiment [3] in a line: small-molecule binders of probe aNOTCH2, primary screen, biochemical, small-molecule microarray, 635/667 nm fluorescence (AID 1121).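 Also: score merges feature fluorescence read at 667 nm with its signal to noise.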 Conditions: higher = more signal.
The target in experiment [4] is Carbonic anhydrase 2 (Homo sapiens) (UniProt P00918). In words: CAII small-molecule binders, profiling panel, biochemical, small-molecule microarray, Alexa647-labelled CAII (AID 1122). The note with it: CAII-A647 binding fluorescence, higher = more signal.
A short description of experiment [5]: COS7 lysate on small-molecule microarray, probe aHis, 635 nm (AID 1123).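 Also: z-score combines 667nm fluorescence intensity with signal-to-noise per printed compound spot.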 Conditions: COS7 cell lysate, fluorescence, higher = more signal.
Experiment [6] is described as follows: compound binding in COS7 lysate, probe aLAP1, primary screen, cell lysate, small-molecule microarray (AID 1124).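 Also: lysate comes from COS7 cells expressing LAP1 and is applied at 0.3 µg/mL; score merges spot fluorescence near 667 nm with signal-to-noise over triplicate slides.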 The note with it: probe aLAP1, fluorescence, higher = more signal.
The subject of another experiment is Sam68 (KHDRBS1). Put plainly: Sam68 small-molecule binders, primary screen, biochemical, small-molecule microarray, 635 nm fluorescence (AID 1125).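 Also: score merges 667 nm channel intensity with signal to noise over triplicate slides.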 The note with it: small-molecule microarray binding, higher = more signal.
For experiment [7], the system named is Chordin-like protein 2 (CHRDL2). Put plainly: CHRDL2 small-molecule binders, primary screen, biochemical, small-molecule microarray, 635 nm fluorescence (AID 1126).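 Also: printed compound slides probed with Chrdl2 protein at 4 µg/mL for 1 h at 4 C; score merges 667 nm emission intensity with signal to noise over three replicate slides.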 The note with it: small-molecule microarray binding, fluorescence 635 nm; higher = more signal.
Experiment [8] addresses Concanavalin-A (Canavalia ensiformis) (UniProt P02866). Put plainly: ConA small-molecule binders, primary screen, artefact control for SMM control protein annotation, biochemical, small-molecule microarray, Alexa647 label, 635 nm (AID 1127).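 Also: z combines 667 nm emission intensity with signal-to-noise across three replicate slides.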 Conditions: ConA-A647 binding fluorescence, higher = more signal.
A short description of experiment [9]: anti-His antibody binders, primary screen, artefact control for SMM control protein annotation, biochemical, small-molecule microarray, 635 nm fluorescence (AID 1128).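 Also: score merges feature fluorescence with signal-to-noise for each printed compound spot.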 Conditions: anti-His Alexa647 antibody binding, higher = more signal.
Experiment [10] deals with Human papillomavirus type 1a E7 protein (residues 1-88). In words: HPV1a E7 small-molecule binders, primary screen, biochemical, small-molecule microarray, residues 1-88, 635 nm (AID 1129). The note with it: small-molecule microarray binding, fluorescence 635 nm; higher = more signal.
Experiment [11] deals with Focal adhesion kinase 1 (Homo sapiens) (UniProt Q05397). In words: small-molecule microarray binders of FAK, primary screen, biochemical, 635/667 nm fluorescence, BSA, DTT (AID 1130).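 Also: composite of spot emission at 667 nm and signal to noise over triplicate slides.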 Conditions: PTK2 binding, 635 nm fluorescence, higher = more signal.
Experiment [12] has as its system Fibrinogen (Alexa647-labelled). In words: fibrinogen binders on compound microarrays, profiling panel, artefact control for SMM control-protein annotation, biochemical, small-molecule microarray, 635/667 nm fluorescence (AID 1131).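 Also: z-score merges 667 nm fluorescence with per-spot signal-to-noise over triplicate slides.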 The note with it: fibrinogen-A647 binding fluorescence, higher = more signal.
The target in experiment [13] is Follistatin (Homo sapiens) (UniProt P19883). Put plainly: follistatin binders on small-molecule microarrays, primary screen, biochemical, small-molecule microarray, 635/667 nm fluorescence (AID 1132). The note with it: FST binding, 635 nm fluorescence, higher = more signal.
Experiment [14] has as its target Fibroblast growth factor 2 (Homo sapiens) (UniProt P09038). Put plainly: FGF2 binders on small-molecule microarrays, primary screen, biochemical, small-molecule microarray, 635/667 nm fluorescence (AID 1133). Conditions: small-molecule microarray binding, FGF2, fluorescence 635/667; higher = more signal.
The nature of experiment [15]: mitochondrial membrane potential change in A549 cells, profiling panel, cell-based, JC-1 fluorescence, basal, 24 h, 100 nL (AID 1138).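 Also: A549 lung adenocarcinoma cells under basal conditions with no added stimulus; test concentration not given here.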 The note with it: higher = more signal.
Another experiment relates to Lefty1. Put plainly: Lefty1 binders on small-molecule microarrays, primary screen, biochemical, small-molecule microarray, 635/667 nm fluorescence (AID 1139). The note with it: small-molecule microarray binding, fluorescence 635/667; higher = more signal.
Experiment [16] deals with wheat germ agglutinin (Triticum aestivum), Alexa647-labelled. Put plainly: wheat germ agglutinin binders on compound microarrays, profiling panel, artefact control for SMM control-protein annotation, biochemical, small-molecule microarray, 635/667 nm fluorescence (AID 1140).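 Also: score merges 667 nm feature emission with signal to noise over triplicate slides.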 The note with it: WGA-A647 binding, 635 nm fluorescence, higher = more signal.
For experiment [17], the target named is Luciferin 4-monooxygenase (Photinus pyralis) (UniProt P08659). Put plainly: firefly luciferase enzyme inhibitors, primary screen, biochemical, luminescence, purified enzyme, 2006 set (AID 1141).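 Also: cell-free assay with purified firefly luciferase at 100 ng per well in PBS; test concentration not given here.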 The note with it: SteadyGlo luminescence, 30 min, higher = more signal, called active from +8 up or from −8 down.
Luciferin 4-monooxygenase (Photinus pyralis), sequence (P08659 whole entry, looked up): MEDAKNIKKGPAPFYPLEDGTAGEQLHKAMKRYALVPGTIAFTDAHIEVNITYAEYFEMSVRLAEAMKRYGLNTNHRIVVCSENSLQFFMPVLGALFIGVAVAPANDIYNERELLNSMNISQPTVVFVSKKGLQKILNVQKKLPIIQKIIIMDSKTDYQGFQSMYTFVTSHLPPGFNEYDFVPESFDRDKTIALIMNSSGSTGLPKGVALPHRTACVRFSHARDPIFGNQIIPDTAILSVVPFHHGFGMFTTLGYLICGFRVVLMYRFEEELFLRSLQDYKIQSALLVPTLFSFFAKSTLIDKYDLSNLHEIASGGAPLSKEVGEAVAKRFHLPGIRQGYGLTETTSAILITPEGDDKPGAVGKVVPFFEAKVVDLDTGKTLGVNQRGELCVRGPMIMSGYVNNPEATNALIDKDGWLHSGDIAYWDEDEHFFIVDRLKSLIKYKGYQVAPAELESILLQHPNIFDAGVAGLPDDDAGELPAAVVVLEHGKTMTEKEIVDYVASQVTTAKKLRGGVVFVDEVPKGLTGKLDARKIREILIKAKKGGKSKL

Albumin (Bos taurus), sequence (P02769 whole entry, looked up): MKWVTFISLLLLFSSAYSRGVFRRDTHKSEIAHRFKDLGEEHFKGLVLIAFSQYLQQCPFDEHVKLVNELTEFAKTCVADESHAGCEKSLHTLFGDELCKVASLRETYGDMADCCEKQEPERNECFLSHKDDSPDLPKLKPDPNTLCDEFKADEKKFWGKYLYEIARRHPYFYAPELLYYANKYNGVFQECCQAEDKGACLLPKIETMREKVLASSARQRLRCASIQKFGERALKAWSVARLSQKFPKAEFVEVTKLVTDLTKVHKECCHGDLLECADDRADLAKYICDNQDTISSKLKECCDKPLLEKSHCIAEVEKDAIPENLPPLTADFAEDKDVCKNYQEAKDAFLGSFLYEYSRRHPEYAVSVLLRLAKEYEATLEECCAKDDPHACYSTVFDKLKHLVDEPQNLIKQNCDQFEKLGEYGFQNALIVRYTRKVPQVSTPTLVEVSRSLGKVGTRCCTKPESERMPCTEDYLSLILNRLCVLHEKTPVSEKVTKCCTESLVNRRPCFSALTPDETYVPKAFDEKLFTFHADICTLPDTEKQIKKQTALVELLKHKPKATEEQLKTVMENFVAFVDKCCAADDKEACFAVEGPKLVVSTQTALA
Focal adhesion kinase 1 (Homo sapiens), sequence (Q05397 whole entry, looked up): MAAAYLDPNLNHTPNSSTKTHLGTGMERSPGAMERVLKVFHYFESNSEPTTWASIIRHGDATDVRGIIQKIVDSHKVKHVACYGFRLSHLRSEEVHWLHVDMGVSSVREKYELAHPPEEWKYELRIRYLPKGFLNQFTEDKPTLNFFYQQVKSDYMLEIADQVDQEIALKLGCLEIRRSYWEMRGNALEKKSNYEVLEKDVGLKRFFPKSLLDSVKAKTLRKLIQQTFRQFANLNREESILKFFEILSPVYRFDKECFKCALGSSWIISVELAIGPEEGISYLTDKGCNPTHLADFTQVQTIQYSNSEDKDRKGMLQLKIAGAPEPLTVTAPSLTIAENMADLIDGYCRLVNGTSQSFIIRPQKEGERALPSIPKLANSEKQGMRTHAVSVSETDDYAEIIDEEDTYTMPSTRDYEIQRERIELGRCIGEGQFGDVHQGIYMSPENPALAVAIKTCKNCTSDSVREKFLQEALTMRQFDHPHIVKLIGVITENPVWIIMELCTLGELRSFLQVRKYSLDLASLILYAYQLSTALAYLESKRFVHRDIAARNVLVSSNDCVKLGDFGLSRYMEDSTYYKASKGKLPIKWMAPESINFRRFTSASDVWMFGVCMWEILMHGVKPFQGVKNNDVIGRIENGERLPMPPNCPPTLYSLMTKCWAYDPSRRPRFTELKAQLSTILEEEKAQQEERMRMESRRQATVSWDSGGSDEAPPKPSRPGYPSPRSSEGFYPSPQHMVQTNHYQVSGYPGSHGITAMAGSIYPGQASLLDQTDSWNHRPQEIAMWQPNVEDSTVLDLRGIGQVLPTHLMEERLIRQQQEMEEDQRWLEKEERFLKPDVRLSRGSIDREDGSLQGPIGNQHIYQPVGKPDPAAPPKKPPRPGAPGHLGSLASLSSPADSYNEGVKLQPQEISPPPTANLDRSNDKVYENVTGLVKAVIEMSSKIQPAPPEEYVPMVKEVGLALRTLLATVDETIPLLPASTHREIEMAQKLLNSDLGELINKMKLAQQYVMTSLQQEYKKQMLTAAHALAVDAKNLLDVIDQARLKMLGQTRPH
Follistatin (Homo sapiens), sequence (P19883 whole entry, looked up): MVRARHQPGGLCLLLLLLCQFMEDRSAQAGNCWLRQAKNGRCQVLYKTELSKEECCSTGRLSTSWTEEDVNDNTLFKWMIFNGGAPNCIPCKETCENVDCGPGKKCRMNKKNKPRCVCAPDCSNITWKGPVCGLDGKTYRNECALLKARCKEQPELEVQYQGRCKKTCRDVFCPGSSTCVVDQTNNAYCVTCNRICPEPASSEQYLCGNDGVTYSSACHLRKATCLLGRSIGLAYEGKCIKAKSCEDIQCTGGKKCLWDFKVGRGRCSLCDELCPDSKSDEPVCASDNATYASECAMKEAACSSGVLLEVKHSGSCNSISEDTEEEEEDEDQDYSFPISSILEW
Concanavalin-A (Canavalia ensiformis), sequence (P02866 whole entry, looked up): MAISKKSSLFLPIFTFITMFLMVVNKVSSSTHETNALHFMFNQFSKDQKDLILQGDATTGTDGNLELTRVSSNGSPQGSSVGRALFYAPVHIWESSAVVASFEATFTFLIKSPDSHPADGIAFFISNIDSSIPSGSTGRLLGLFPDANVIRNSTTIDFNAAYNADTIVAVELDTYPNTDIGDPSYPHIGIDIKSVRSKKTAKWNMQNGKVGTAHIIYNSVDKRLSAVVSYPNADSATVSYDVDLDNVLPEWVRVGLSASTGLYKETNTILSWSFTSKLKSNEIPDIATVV
Fibroblast growth factor 2 (Homo sapiens), sequence (P09038 whole entry, looked up): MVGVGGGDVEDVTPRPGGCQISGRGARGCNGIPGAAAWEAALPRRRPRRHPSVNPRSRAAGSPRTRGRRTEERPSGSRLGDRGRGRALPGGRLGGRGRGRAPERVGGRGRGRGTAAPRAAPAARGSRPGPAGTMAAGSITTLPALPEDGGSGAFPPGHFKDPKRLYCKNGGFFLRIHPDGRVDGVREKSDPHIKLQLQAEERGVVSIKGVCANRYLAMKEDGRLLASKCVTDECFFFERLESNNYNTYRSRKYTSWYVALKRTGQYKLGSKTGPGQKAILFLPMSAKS

Regarding `COCCOC(=O)N1C(=O)[C@@]2(c3cc(C#CC4=CCCCC4)ccc31)[C@H](c1ccccc1OCCO)N1[C@H](c3ccccc3)[C@H](c3ccccc3)OC(=O)[C@H]1[C@@H]2C(=O)NC[C@H](O)c1ccccc1`, the composite z-score in the experiment with Albumin (Bos taurus) is -0.185; in [2], 0.463; in experiment [3] it was -0.118; in [4], 0.409; in [5], 1.53; in experiment [6] it was 0.661. The composite z-score amounted to 1.3 in the experiment on Sam68 (KHDRBS1); 0.715 in [7]; 1.14 in [8]; 0.705 in experiment [9]; 1.14 in experiment [10]; 0.303 in experiment [11]. Moreover, the composite z-score in experiment [12] stood at 0.882; in experiment [13] it was 1.36; in experiment [14] it was 1.52; in the experiment on Lefty1, 1.46; in experiment [16] it was 0.658. In experiment [1], the composite Z-score was 0.511 (inactive). The z-score was -0.701 in experiment [15] and -1.04 (inactive) in experiment [17].

For `Cc1ccc(S[C@]2(C(=O)O)CC(=O)N(C3CCCCC3)[C@@H]2c2ccc(CO)cc2I)cc1`, the composite z-score is 0.905 with Albumin (Bos taurus); 0.175 in [2]; -0.013 in [3]; 0.331 in [4]; 2.84 in experiment [5]; 1.01 in experiment [6]. For the same molecule, the composite z-score in the experiment with Sam68 (KHDRBS1) is 1.29; in experiment [7], -0.565; in [8], 1.02; in [9] it was 0.96; in experiment [10], 1.22; in experiment [11] it was -0.155. In addition, the composite z-score in experiment [12] was 0.745; in experiment [13], 1.19; in experiment [14], 0.101; with Lefty1, -0.163; in experiment [16], 0.89. In experiment [1], the composite Z-score was 0.258 (inactive). The values for the z-score in experiment [15] and in experiment [17] were -0.996 and 0.453 (inactive), respectively.

Regarding `Cc1ccccc1C(O)C1C=CC2C(=O)NC(=O)C2N1Nc1ccccn1` (stereo not given), the composite z-score was 0.65 with Albumin (Bos taurus); -0.15 in experiment [2]; -0.14 in experiment [3]; 0.355 in experiment [4]; 0.78 in [5]; 0.483 in experiment [6]. The composite z-score in the experiment with Sam68 (KHDRBS1) is -0.805; in experiment [7], 0.102; in experiment [8] it was -0.227; in experiment [9], 0.744; in experiment [10] it was 0.108; in experiment [11] it was 0.0312. The composite z-score in experiment [12] is 0.693; in experiment [13], -0.145; in [14], -0.227; in the experiment with Lefty1, -0.0955; in experiment [16] it was 0.159. In addition, the composite Z-score in experiment [1] is 0.497 (inactive). In addition, the z-score is 0.0755 in experiment [15] and -0.792 (inactive) in experiment [17].

With `CCCC[C@@H](O)C1=C(COC)C[C@H]2C(=O)N(Cc3ccccc3)C(=O)[C@H]2[C@H]1CO`, the composite z-score was 0.232 in the experiment with Albumin (Bos taurus); -0.214 in experiment [2]; -0.0668 in experiment [3]; 0.0793 in [4]; 0.368 in [5]; 0.263 in experiment [6]. For the same molecule, the composite z-score in the experiment on Sam68 (KHDRBS1) is 0.651; in experiment [7] it was 0.293; in experiment [8], 0.455; in experiment [9], 0.708; in [10], 0.33; in experiment [11], -0.285. The composite z-score worked out at 0.98 in [12]; 0.855 in experiment [13]; 1.33 in experiment [14]; 0.697 in the experiment on Lefty1; 1.13 in [16]. Besides, in experiment [1], the composite Z-score is -0.306 (inactive). In addition, the z-score in [15] was 0.699; in [17], -0.903 (inactive).

Take `N#Cc1ccc(NN2C(C(O)c3ccc(Br)cc3)C=CC3C(=O)N(c4ccccc4)C(=O)C32)cc1` (stereo not given): the composite z-score is 0.539 with Albumin (Bos taurus); 0.43 in [2]; 0.357 in [3]; 0.721 in experiment [4]; 3.24 in experiment [5]; 1.35 in experiment [6]. In addition, the composite z-score in the experiment with Sam68 (KHDRBS1) is 0.83; in [7], 0.195; in experiment [8], 1.07; in experiment [9], 1.28; in [10], 1.18; in experiment [11] it was 0.633. The composite z-score in experiment [12] was 0.561; in [13] it was 0.873; in [14], 0.127; in the experiment on Lefty1 it was -0.0682; in experiment [16], 1.49. Also, the composite Z-score in experiment [1] is 0.718 (inactive). Also, the z-score in experiment [15] is 0.494; in experiment [17], -0.517 (inactive).
